Assay results from PubChem BioAssay (Tox21).
Values without a mark were called inactive. Calls of active or inactive are those of the source. The call rests on the fitted dose curve.

These compounds were tested against Acetylcholinesterase (Homo sapiens) (UniProt P22303) (assay: Acetylcholinesterase (AChE) small molecule antagonists: enzyme-based qHTS assay (AID 1347397; further: nearly all actives have a fitted effect of over 55% in size)). Conditions: Potency: AChE enzyme activity inhibition; outcome: AChE enzyme activity inhibition; series mostly up to 115 µM; activity change, negative = inhibition: at the top concentration.
Chain of Acetylcholinesterase (Homo sapiens) (P22303 whole entry, looked up): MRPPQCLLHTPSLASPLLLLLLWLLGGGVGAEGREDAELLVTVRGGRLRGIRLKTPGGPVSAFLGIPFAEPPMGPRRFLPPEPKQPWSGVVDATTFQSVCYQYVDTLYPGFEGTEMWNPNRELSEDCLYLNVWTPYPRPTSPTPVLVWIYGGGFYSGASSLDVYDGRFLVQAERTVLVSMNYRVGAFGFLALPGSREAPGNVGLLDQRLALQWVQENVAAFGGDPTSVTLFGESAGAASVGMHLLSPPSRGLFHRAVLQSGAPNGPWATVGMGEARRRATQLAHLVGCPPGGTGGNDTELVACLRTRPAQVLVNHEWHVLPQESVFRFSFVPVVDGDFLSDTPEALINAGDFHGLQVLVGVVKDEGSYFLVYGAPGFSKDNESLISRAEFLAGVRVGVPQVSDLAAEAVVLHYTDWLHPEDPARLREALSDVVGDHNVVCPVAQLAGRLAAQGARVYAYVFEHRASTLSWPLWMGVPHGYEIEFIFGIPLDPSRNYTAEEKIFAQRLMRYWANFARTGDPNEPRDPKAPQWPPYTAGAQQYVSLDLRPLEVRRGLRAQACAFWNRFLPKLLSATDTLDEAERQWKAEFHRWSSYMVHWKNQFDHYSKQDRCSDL
How it was run: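 Recombinant human AChE, dispensed at 50 mU/mL, was preincubated with Tox21 10K compounds or DMSO vehicle for 30 min at room temperature. DTNB plus acetylthiocholine was then added, and thiocholine was measured colorimetrically after a further 10 min.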
On the % scale 0 is the no-effect control and ±100 the full control effect; potency means the concentration at half of the fitted maximal effect.

| SMILES | activity change, negative = inhibition | Potency |
| --- | --- | --- |
| COC(=O)[C@@H](N)CCCN/C(N)=N/[N+](=O)[O-] | 0.539% [at 53 µM] | – |
| COc1cccc(C=O)c1 | -0.645% | – |
| CC[C@H](O)C(C[C@H](C)N(C)C)(c1ccccc1)c1ccccc1 | 0.405% | – |
| CCc1ccc(C2CCNCC2)cc1 | -1.94% [at 53 µM] | – |
| CCN[C@@H](C)Cc1cccc(C(F)(F)F)c1 | 0.596% [at 53 µM] | – |
| CCOC(=O)N(C)N=O | 0.55% | – |
| CCN(CCO)CCn1c(Cc2ccccc2)nc2c1c(=O)n(C)c(=O)n2C | -0.234% [at 53 µM] | – |
| CCCCCCCCBr | 0.587% | – |
| O=C(Cl)OCc1ccccc1 | 0.273% | – |
| NNC(N)=O | -0.0061% | – |
| CS(=O)(=O)c1ccc(C(=O)C2C(=O)CCCC2=O)c(Cl)c1COCC(F)(F)F | -15.8% | – |
| CC(C)[N+](C)(CCC(C(N)=O)(c1ccccc1)c1ccccc1)C(C)C | -1.08% [at 53 µM] | – |
| CC(Cc1ccccc1)NCCCCl (stereo not given) | 0.831% [at 53 µM] | – |
| NCC1(CC(=O)O)CCCCC1 | 0.277% [at 53 µM] | – |
| C[C@H]1CCCC(=O)CCC/C=C/c2cc(O)cc(O)c2C(=O)O1 | – | inactive |
| CCN1CCCC1CNC(=O)C(O)(c1ccccc1)c1ccccc1 (stereo not given) | -2.77% [at 53 µM] | – |
| O=c1[nH]oc2c1CCNC2 | 0.119% [at 53 µM] | – |
| Cc1ccc2c(c1)C1CN(C)CCC1N2 (stereo not given) | 0.554% [at 23.6 µM] | – |
| CC(C)(C)C(=O)C(Cl)Cl | 0.409% | – |
| CCNc1nc(NCC)nc(SC)n1 | 1.18% | – |
| Cc1ccc2cc(C)ccc2c1 | -0.169% | – |
| Nc1c(Cl)c(F)nc(OCC(=O)O)c1Cl | 0.197% | – |
| CNC(=O)Oc1cc(C)c(N(C)C)c(C)c1 | – | 2250 nM (active) |
| CCOP(=S)(OCC)Oc1ccc(Cl)cc1Cl | -11.3% | – |
| Cc1ccc(-c2nc3ccc(C)cn3c2CC(=O)N(C)C)cc1 | 0.41% [at 53 µM] | – |
